In PubChem BioAssay (NCATS) one finds outcome data, which are given here for 21 molecules.

Results filed as inconclusive are left out. Activity calls are given as the source filed them. Calls follow the shape of the dose curve; as a rule, active = well fitted inhibition curve with a large enough effect; inconclusive = small, poorly fitted or top-dose-only effect; inactive = flat fitted curve, though single readings scatter.

Chain of Phospholipid hydroperoxide glutathione peroxidase GPX4 (Homo sapiens) (P36969 whole entry, looked up): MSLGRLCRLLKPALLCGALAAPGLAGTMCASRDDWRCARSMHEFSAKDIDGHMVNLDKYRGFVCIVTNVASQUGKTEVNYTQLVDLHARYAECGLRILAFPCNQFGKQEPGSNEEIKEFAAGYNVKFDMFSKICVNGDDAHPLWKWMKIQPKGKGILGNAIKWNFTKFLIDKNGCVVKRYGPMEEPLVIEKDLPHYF

The target in the assay is Phospholipid hydroperoxide glutathione peroxidase GPX4 (Homo sapiens) (UniProt P36969). In words: Primary qHTS Assay for Inhibitors of Recombinant Selenoprotein Glutathione Peroxidase 4 (GPX4) (AID 1845192). Also: nearly all actives have a fitted effect of over 65% in size. Conditions: recombinant GPX4, GR-coupled NADPH fluorescence, 15 min; series mostly up to 50 µM. Summed up:
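Steps: GPX4 plus compound, 30 min RT; add GR/GSH/NADPH master mix; start with cumene hydroperoxide; read 340/450 nm fluorescence at 0 and 15 min. Finals were 200 nM GPX4, 1 mM GSH, 0.5 mM CHP, 0.5 mM NADPH, 100 nM GR.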
(qHTS replaces the single test concentration by a dilution series.)
With `C[N+](C)(C)CCOC(N)=O`, the outcome was inactive.

On to `C[N+](C)(C)CCCCCCCCCC[N+](C)(C)C`, for which the result was inactive.

Turning to `COc1ccc2c(c1OC)C(=O)O[C@@H]2[C@H]1c2c(cc3c(c2OC)OCO3)CCN1C`, the result was inactive.

`COc1ccc([C@@H]2Sc3ccccc3N(CCN(C)C)C(=O)[C@@H]2OC(C)=O)cc1`: the outcome was inactive.

Turning to `CN(C)CCCN1c2ccccc2Sc2ccccc21`, the result was inactive.

Take `CCn1ccnc1CC1COc2ccccc2O1` (stereo unspecified): the outcome was inactive.

Take `Nc1c2c(nc3ccccc13)CCCC2O` (stereo unspecified): the outcome was inactive.

Turning to `CNC1(C)C2CCC(C2)C1(C)C` (stereo unspecified), the result was inactive.

For the molecule `CSc1ccc(C(=O)c2[nH]c(=O)[nH]c2C)cc1`, the outcome was inactive.

Regarding `NC(=O)c1cn(Cc2c(F)cccc2F)nn1`, the outcome was inactive.

On to `CCN1CCC[C@H]1CNC(=O)c1c(O)c(Cl)cc(Cl)c1OC`, for which the result was inactive.

`CNCCC(Oc1ccccc1OC)c1ccccc1` (stereo unspecified): the result was inactive.

For the molecule `CN(C)CC/C=C1\c2ccccc2COc2ccccc21`, the outcome was inactive.

Turning to `Nc1ncn([C@@H]2O[C@H](CO)[C@@H](O)[C@H]2O)c(=O)n1`, the outcome was inactive.

Take `OCCN1CCN(CC/C=C2/c3ccccc3Sc3ccc(C(F)(F)F)cc32)CC1`: the result was inactive.

With `NC(=O)c1ncn([C@@H]2O[C@H](CO)[C@@H](O)[C@H]2O)c1O`, the outcome was inactive.

On to `COCCc1ccc(OCC(O)CNC(C)C)cc1` (stereo unspecified), for which the result was inactive.

On to `CC(N=C(NC#N)Nc1ccncc1)C(C)(C)C` (stereo unspecified), for which the outcome was inactive.

Consider `Cc1cc(C)c(/C=C2\C(=O)Nc3ccccc32)[nH]1`, for which the result was inactive.

As for `CN(C)C(=O)Oc1cccc([N+](C)(C)C)c1`, the result was inactive.

For the molecule `COCC(=O)O[C@]1(CCN(C)CCCc2nc3ccccc3[nH]2)CCc2cc(F)ccc2[C@@H]1C(C)C`, the outcome was inactive.
